The results in this text go back to ChEMBL document CHEMBL1201862, “PubChem BioAssay data set” (2004).

Where “and” joins values, the source holds several entries; their conditions need not be identical. Equal entries are not always repeated.

A short description of the test: Mycobacterium tuberculosis growth inhibition, dose response, 7H9 media, purified and synthesized compounds, set 8 (AID 588447). The format is functional.
For the molecule `Cc1cccc(N2CCN(C(=O)c3ccc(CNc4c(N5CCC(C)CC5)c(=O)c4=O)cc3)CC2C)c1` (centres undefined), the IC90 was > 76.5 µM (active). Regarding `O=C(C1CCC(CNc2c(N3CCCCC3)c(=O)c2=O)CC1)N1CCCCC1` (centres undefined), the IC90 is > 100 µM (active). For the molecule `O=C(NCCc1ccc(Cl)cc1)C1CCC(CNc2c(N3CCCCC3)c(=O)c2=O)CC1` (centres undefined), the IC90 is > 100 µM (active).

Consider `CC(=O)c1ccc(NC(=O)c2ccc(CNc3c(N4CCOCC4)c(=O)c3=O)cc2)cc1`, for which the IC90 was > 100 µM (active). On to `CC1CC(C)CN(C(=O)c2ccc(CNc3c(N4CCCC4)c(=O)c3=O)cc2)C1` (centres undefined), for which the concentration for an effect of 90% (IC90) was > 100 µM (active). As to `O=C(NCCc1ccc(Cl)cc1)c1ccc(CNc2c(N3CCOCC3)c(=O)c2=O)cc1`, the IC90 is > 100 µM (active). The result for `COc1ccc(N2CCN(C(=O)c3ccc(CNc4c(N5CCOCC5)c(=O)c4=O)cc3)CC2)cc1` reads > 100 µM (active). The result for `CC1CCCN(C(=O)C2CCC(CNc3c(N4CCCCC4)c(=O)c3=O)CC2)C1` (centres undefined) reads > 100 µM (active); that for `O=C(c1ccc(CNc2c(N3CCCC3)c(=O)c2=O)cc1)N1CCc2ccccc2C1`, > 100 µM (active); that for `CC1CC(C)CN(C(=O)C2CCC(CNc3c(N4CCCCC4)c(=O)c3=O)CC2)C1` (centres undefined), > 75 µM (active) and > 100 µM (active). On to `CCOC(=O)CSc1ncnc2c1cnn2-c1ccccc1`, for which the IC90 is > 75.1 µM (active). For the molecule `CC(C)OC(=O)CSc1ncnc2c1cnn2-c1ccccc1`, the IC90 is > 100 µM (active). The result for `CC1CCCN(C(=O)c2ccc(CNc3c(N4CCCCC4)c(=O)c3=O)cc2)C1` (centres undefined) reads > 100 µM (active); that for `CC1CCN(C(=O)c2ccc(CNc3c(N4CCCC4)c(=O)c3=O)cc2)CC1`, > 100 µM (active).
